{"source": "PubChem BioAssay (NCI)", "note": "Compounds without any hit were thinned out: in the full panel of roughly 83,000, 20% have a hit.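 Activity criterion: percent growth below 10, measured after cells in 96-well plates were exposed to a single compound concentration for 48 hours.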 Active and inactive are the calls of the source."}
{"system": "SK-OV-3 ovarian", "experiment": "NCI-60 one-dose screen, 48 h (100 = growth as untreated, 0 = no growth, -100 = all killed)", "details": "10 µM unless noted", "experimental": "Growth inhibition of the SK-OV-3 human tumor cell line is measured as a screen for anti-cancer activity. Cells are grown in 96 well plates and exposed to the test compound for 48 hours. Compounds are tested at a single concentration, which is 10^-5 M for most compounds. The reported endpoint is percent growth (GI% or GIPRCNT), where numbers from 0 - 100% represent growth inhibition, and numbers from -100% - 0 represent cell death. For example, a value of 40 represents 60% growth inhibition. A value of 0 means no net growth occurred over the course of the experiment. A value of -40 indicates 40% of cells at the beginning of the experiment died by the end of the experiment. A value of -100 means all cells are dead at the end of the experiment.\nNCI-60 Human Tumor Cell Lines Screen was performed using the standard one-dose NCI protocol, which is described in more detail at https://dtp.cancer.gov/discovery_development/nci-60/default.htm.\nCompounds with GIPRCNT values below 10 were considered active. Activity score was based on GIPRCNT using the following formula: […]\nScore is 0 for GIPRCNT values of 100 or above, 50 for GIPRCNT values of 0, and 100 for GIPRCNT values of -100."}
{"smiles": "CCSc1cnnc2ccccc12", "growth": "109% (inactive)"}
{"smiles": "O=c1nc(-c2ccccc2)c2cc(-c3ccc(N4CCOCC4)cc3)ccc2[nH]1", "growth": "77.1% (inactive)"}
{"smiles": "CNC(=O)c1c(NC(=O)c2ccc(C(C)C)cc2)sc2c1CCC(=O)C2", "growth": "-3.87% (active)"}
{"smiles": "C=CC(=O)N1CN(C(=O)C=C)CN(C(=O)C=C)C1", "growth": "99% (inactive)"}
{"smiles": "Nc1c(N)c2ccccc2c2ccccc12", "growth": "102% (inactive)"}
{"smiles": "COc1cccc(NC(=O)OC(C)C)c1", "growth": "104% (inactive)"}
{"smiles": "CC1OC(n2c3ccccc3c3c4c(c5c6ccccc6[nH]c5c32)C(=O)N(CCN[C@H]2CCC[C@@H]2N)C4=O)CC(O)C1O", "note": "(stereo not given in full)", "growth": "40.7% (inactive)"}
{"smiles": "Nc1c(Br)cc2c(c1Br)Cc1cc(Cl)ccc1-2", "growth": "82.5% (inactive)"}
{"smiles": "CCOC(=O)Cn1c(-c2nonc2NC(=O)c2ccccc2F)nc2ccccc21", "growth": "75% (inactive)"}
{"smiles": "O=C(CC(=O)c1cccc(Cl)c1)c1cccc(Cl)c1", "growth": "47.5% (inactive)"}
{"smiles": "Cc1ccsc1C(=O)CC(=O)C(F)(F)C(F)(F)C(F)(F)F", "growth": "103% (inactive)"}
{"smiles": "COc1cc2ccc(C(C)=O)cc2cc1OC", "growth": "95.6% (inactive)"}
{"smiles": "CCN(CC)c1ccc(/C=N/N=C(N)N)cc1", "growth": "37.6% (inactive)"}
{"smiles": "COc1cccc(-c2nc3sccn3c2-c2ccnc(NCCN3CCCN(C)S3(=O)=O)n2)c1", "growth": "62.4% (inactive)"}
{"smiles": "C=C1C(=O)O[C@H]2[C@H]1CC/C(COC(=O)NCc1ccc(Cn3c(=O)sn(CCCl)c3=O)cc1)=C\\CC[C@@]1(C)O[C@@H]21", "growth": "85.3% (inactive)"}
{"smiles": "COc1cnc2c(c1)C(=O)c1c-2n(CCCN2CCNCC2)c(=O)c2cc(Cl)ccc12", "growth": "14.5% (inactive)"}
{"smiles": "COc1cc(C)c(Cl)cc1C1=NN(c2ccc(S(N)(=O)=O)cc2)C(/C=C/c2ccccc2)C1", "note": "(stereo not given)", "growth": "88.8% (inactive)"}
{"smiles": "Oc1ccc(-c2nnc3c4[nH]ccc4ncn23)cc1", "growth": "99.7% (inactive)"}
{"smiles": "NNc1ccc(S(N)(=O)=O)cc1", "growth": "104% (inactive)"}
{"smiles": "COc1ccc(C(=O)N2N=C(c3ccc(F)cc3)CC2c2cn(-c3ccccc3)nc2-c2ccccc2)cc1", "note": "(stereo not given)", "growth": "62% (inactive)"}
{"smiles": "O=C1/C=C/[C@@H](O)[C@@H]2C[C@@H](O)C[C@H]2/C=C/CCC[C@H]([C@@H](O)CO)O1", "growth": "91.6% (inactive)"}
{"smiles": "CCCCc1nc(Cl)c(C2CC(c3ccc(S(N)(=O)=O)cc3)=NN2c2cc(Cl)cc(Cl)c2)[nH]1", "note": "(stereo not given)", "growth": "69.6% (inactive)"}
{"smiles": "CCOC(=O)c1ccc(NC(=O)CSC(N)=O)cc1", "growth": "128% (inactive)"}
{"smiles": "COc1cnc2c(c1)C(=O)c1c-2n(CCCN2CCN(C)CC2)c(=O)c2cc(Cl)ccc12", "growth": "52.3% (inactive)"}
{"smiles": "COc1cccc(/C(C)=N/NC(=O)CSc2nc3ccccc3c(=O)n2CCc2ccc(S(N)(=O)=O)cc2)c1", "growth": "43.7% (inactive)"}
{"smiles": "Clc1ccc(-c2nc(-c3cccs3)no2)cc1", "growth": "99.2% (inactive)"}
{"smiles": "Cc1cc(N)cc(C)c1-c1c(Br)cc(N)cc1Br", "growth": "6.33% (active)"}
{"smiles": "CCCCCCCCCCCCCC", "growth": "104% (inactive)"}
{"smiles": "CC(C)(C)c1ccc(OC(=O)Nc2ccccc2)cc1", "growth": "110% (inactive)"}
{"smiles": "O=C1NN(C(=O)c2ccccc2)C(c2ccc(Cl)c(Cl)c2)=C/C1=C\\c1ccccc1[N+](=O)[O-]", "growth": "37.1% [6.75 µM] (inactive)"}
{"smiles": "C[C@@H]1N=C(c2ccc3ccccc3c2)Nc2nc3ccccn3c2C1=O", "growth": "40.5% (inactive)"}
{"smiles": "COc1cc(C2CC(c3cccc(Nc4ccnc5cc(Cl)ccc45)c3)=NN2C=O)cc(OC)c1OC", "note": "(stereo not given)", "growth": "0.586% (active)"}
{"smiles": "C=CCOC(=O)C1=C(C)NC2=C(C(=O)CC(C)(C)C2)C1c1ccc(OC)cc1", "note": "(stereo not given)", "growth": "82.1% (inactive)"}
{"smiles": "CC(C)N(C(=S)SSC(=S)N(C(C)C)C(C)C)C(C)C", "growth": "112% (inactive)"}
{"smiles": "CCCCCCCCCCCC1=NC(C)(C)CN1CCO", "growth": "97% (inactive)"}
{"smiles": "COc1ccc(C2c3cccn3-c3ccccc3N2C(C)=O)cc1", "note": "(stereo not given)", "growth": "101% (inactive)"}
{"smiles": "O=C1/C(=C/c2cc(F)cc(F)c2)Cc2cc(F)cc(F)c21", "growth": "111% (inactive)"}
{"smiles": "COC(=O)c1ccc2c(c1)nc(-c1cc3ccccc3[nH]c1=O)n2-c1cc(C(C)(C)C)[nH]n1", "growth": "105% (inactive)"}
{"smiles": "Cc1ccc(C(CN(C)C)C(=O)c2ccccc2)cc1", "note": "(stereo not given)", "growth": "97.6% (inactive)"}
{"smiles": "COc1cc(-c2nc(-c3ccc(-c4nc5ccc(F)cc5[nH]4)cc3)no2)cc(OC)c1OC", "growth": "85.5% (inactive)"}
